# Compounds without any hit were thinned out: in the full panel of roughly 79,000, 15% have a hit. Values without a mark were called inactive. Active and inactive are the calls of the source. Rule as the data show it: active = growth inhibition above about 70%; inactive = the rest.
# Experiment: NCI Yeast Anticancer Drug Screen. Data for the mec2-1 strain (AID 157)
# Details: S. cerevisiae mec2-1 strain, at 5.0 µM (retest, dose inferred, filed as 0.5), hits give high values
# Procedure, shortened: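 Yeast mec2-1 mutant treated with compound. Readout: growth inhibition vs vehicle controls.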
row,SMILES,growth inhibition
1,CC(OC(=O)Nc1cccc(Cl)c1)c1ccccc1 (centres undefined),8%
2,O=C(O)/C=C/c1c2ccccc2cc2ccccc12,16%
3,Cc1c[nH]c2c(O)cc3c(c12)[C@H](CCl)CN3C(=O)c1cc2cc(NC(=O)Nc3ccc4[nH]c(C(=O)N5C[C@@H](CCl)c6c5cc(O)c5[nH]cc(C)c65)cc4c3)ccc2[nH]1,30%
4,Cc1ccc(S(=O)(=O)OC(C=O)C(O)C(O)COC(c2ccccc2)(c2ccccc2)c2ccccc2)cc1 (centres undefined),98% (active)
5,COc1cc2c(cc1C(C)C)CCC1C(C)(C#N)CCCC21C (centres undefined),3%
6,Fc1ccc(NC(=S)SCc2ccc(Cl)c(Cl)c2)c(F)c1,7%
7,COC(=O)/C=C(\NC1CC(OC2C[C@](O)(C(C)=O)Cc3c(O)c4c(c(O)c32)C(=O)c2c(OC)cccc2C4=O)OC(C)C1O)C(=O)OC (some centres undefined),15%
8,O=C1CSC(=S)N1c1ccc(F)cc1F,-2%
9,CS(=O)(=O)OCCN(CCOS(C)(=O)=O)c1ccc(C=Nc2ccc3ccccc3c2)c(Cl)c1,-203%
10,CN(C)C(=O)Nc1ccc(Cc2ccc(NC(=O)N(C)C)cc2)cc1,-29%
11,O=c1c(Cl)c(Cl)c(=O)c2sc3cc(Cl)ccc3[nH]c1=2,3%
12,O=S(=O)(O)C(O)c1ccc2ccc3cccc4ccc1c2c34 (centres undefined),-2%
13,N#Cc1cc([N+](=O)[O-])ccc1NC(=O)/C(=N/N)C(C(=O)c1ccc(Cl)c(Cl)c1)C1OC(=O)c2ccccc21 (centres undefined),11%
14,O=C(Nc1ccc(Cl)c(Cl)c1Cl)Oc1c(Cl)c(Cl)c(Cl)c(Cl)c1Cl,36%
15,O=[N+]([O-])c1cc(Cl)cc2c1nc(NCCO)c1ccccc12,26%
16,CCNc1nc(C(F)(F)F)nc2nc[nH]c12,1%
17,CC1CCN(CCOC(=O)C(c2ccccc2)C2C=CCCC2)C1 (centres undefined),3%
18,CCOC(=O)c1c(N)sc2c1CCCCC2,-51%
19,CC(C(O)Cc1ccccc1)N(C)N=Nc1ccc([N+](=O)[O-])cc1 (centres undefined),18%
20,O=[N+]([O-])c1ccc(/C=c2\sc3scc(-c4ccc([N+](=O)[O-])cc4)[n+]3\c2=C/c2ccc([N+](=O)[O-])cc2)cc1,100% (active)
21,Oc1cc(C(c2ccccc2)c2ccccc2)c2ccccc2c1O,26%
22,CC1=CC2OC3CC4OC(=O)/C=C/C=C/C(C(C)O)OCC(=O)C(C)CC(=O)OCC2(CC1)C4(C)C31CO1 (centres undefined),26%
23,CC(NNC(=S)N1CCCCCC1)c1cc2ccccc2cn1 (centres undefined),65%
24,CC(C)C1=CC23CCC4C(C)(C(=O)O)CCCC4(C)C2CC1C1C(=O)C=CC(=O)C13 (centres undefined),81% (active)

# Reference: PubChem BioAssay (NCI)
